Measured values taken from PubChem BioAssay AID1159580 (chemical genetic matrix, 2015).
Screen size: about 5,500 compounds; about 2,000 (36%) were called active. Roughly 18% stayed inconclusive and do not appear here. Cut-off read from the data, not from the text of the source: active = normalized growth mostly below about 0.91 (no sharp cut-off); inconclusive = no clear call, values can overlap the other calls; inactive = mostly above about 0.92. Some of the results follow.

Test: chemical genetic growth profiling, strain panel (AID 1159580);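 note: tested at 20 µM; growth read once vehicle control cultures reached saturation at 30 °C; 1 = growth at the plate median or of vehicle wells; lower values mean less growth of the strain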
Details: S. cerevisiae deletion strains, growth OD

Measured: normalized growth

CC1CC(OC(=O)c2ccccc2O)CC(C)(C)C1 (stereo not given)
inactive: locus YAL021C, strain ccr4, stronger effect = lower value 0.977 | locus YAL026C, strain drs2, stronger effect = lower value 0.989 | locus YAL030W, strain snc1, stronger effect = lower value 0.985 | locus YBL061C, strain skt5, stronger effect = lower value 0.97 | locus YBR009C, strain hhf1, stronger effect = lower value 0.914 | locus YBR023C, strain chs3, stronger effect = lower value 0.974 | locus YBR171W, strain sec66, stronger effect = lower value 0.987 | locus YBR231C, strain swc5, stronger effect = lower value 0.961 | locus YBR279W, strain paf1, stronger effect = lower value 0.98 | locus YCL011C, strain gbp2, stronger effect = lower value 0.969 | locus YCL016C, strain dcc1, stronger effect = lower value 0.991 | locus YCL061C, strain MRC1, stronger effect = lower value 0.983 | locus YCL069W, strain vba3, stronger effect = lower value 0.987 | locus YCR088W, strain abp1, stronger effect = lower value 0.99 | locus YDL005C, strain med2, stronger effect = lower value 0.968 | locus YDL040C, strain nat1, stronger effect = lower value 0.983 | locus YDR001C, strain nth1, stronger effect = lower value 0.984 | locus YDR069C, strain doa4, stronger effect = lower value 0.943 | locus YDR137W, strain rgp1, stronger effect = lower value 0.922 | locus YDR159W, strain sac3, stronger effect = lower value 0.977 | locus YDR195W, strain ref2 0.968 | locus YDR297W, strain sur2, stronger effect = lower value 0.973 | locus YDR334W, strain swr1, stronger effect = lower value 0.985 | locus YDR335W, strain msn5, stronger effect = lower value 0.992 | locus YDR392W, strain spt3, stronger effect = lower value 0.89 | locus YEL003W, strain gim4, stronger effect = lower value 0.974 | locus YEL037C, strain rad23, stronger effect = lower value 0.987 | locus YEL061C, strain CIN8 (second series), stronger effect = lower value 0.965 | locus YER015W, strain faa2, stronger effect = lower value 0.975 | locus YER016W, strain bim1, stronger effect = lower value 0.982 | locus YER111C, strain swi4, stronger effect = lower value 0.985 | locus YER155C, strain BEM2 (second series), stronger effect = lower value 0.982 | locus YFR010W, strain ubp6, stronger effect = lower value 0.971 | locus YGL167C, strain pmr1, stronger effect = lower value 0.962 | locus YGL173C, strain kem1, stronger effect = lower value 0.967 | locus YGL227W, strain vid30, stronger effect = lower value 0.978 | locus YGL240W, strain doc1, stronger effect = lower value 0.933 | locus YGL253W, strain hxk2, stronger effect = lower value 1 | locus YHR013C, strain ard1, stronger effect = lower value 0.865 | locus YHR027C, strain rpn1, stronger effect = lower value 0.989 | locus YHR030C, strain SLT2, stronger effect = lower value 0.94 | locus YHR079C, strain IRE1, stronger effect = lower value 0.958 | locus YHR142W, strain chs7, stronger effect = lower value 0.978 | locus YJL092W, strain hpr5, stronger effect = lower value 0.985 | locus YJL095W, strain BCK1 (second series), stronger effect = lower value 0.993 | locus YJL095W, strain BCK1, stronger effect = lower value 1.01 | locus YJL115W, strain asf1, stronger effect = lower value 1 | locus YJL129C, strain trk1, stronger effect = lower value 0.896 | locus YJL154C, strain vps35, stronger effect = lower value 0.987 | locus YJL164C, strain tpk1, stronger effect = lower value 0.97 | locus YJL166W, strain qcr8, stronger effect = lower value 0.943 | locus YJL187C, strain SWE1, stronger effect = lower value 0.974 | locus YJR066W, strain TOR1, stronger effect = lower value 0.943 | locus YKL160W, strain elf1, stronger effect = lower value 0.993 | locus YKR026C, strain gcn3, stronger effect = lower value 0.953 | locus YKR091W, strain srl3, stronger effect = lower value 0.981 | locus YLL001W, strain dnm1, stronger effect = lower value 1.01 | locus YLL026W, stronger effect = lower value 0.98 | locus YLL041C, strain sdh2, stronger effect = lower value 0.989 | locus YLR027C, strain aat2, stronger effect = lower value 0.972 | locus YLR113W, strain HOG1, stronger effect = lower value 1 | locus YLR221C, strain rsa3, stronger effect = lower value 0.925 | locus YLR258W, strain gsy2, stronger effect = lower value 0.97 | locus YLR262C, strain YPT6 (second series), stronger effect = lower value 0.904 | locus YLR320W, strain mms22, stronger effect = lower value 0.952 | locus YLR342W, strain FKS1, stronger effect = lower value 0.949 | locus YLR357W, strain rsc2, stronger effect = lower value 0.975 | locus YLR370C, strain arc18, stronger effect = lower value 0.978 | locus YLR384C, strain iki3, stronger effect = lower value 0.997 | locus YML120C, strain ndi1, stronger effect = lower value 0.987 | locus YMR058W, strain fet3, stronger effect = lower value 0.981 | locus YMR125W, strain sto1, stronger effect = lower value 0.975 | locus YMR129W, stronger effect = lower value 0.998 | locus YMR205C, strain PFK2, stronger effect = lower value 0.906 | locus YMR231W, strain pep5, stronger effect = lower value 1 | locus YNL071W, strain lat1, stronger effect = lower value 0.974 | locus YNL183C, strain NPR1, stronger effect = lower value 0.947 | locus YNL209W, strain ssb2, stronger effect = lower value 0.983 | locus YNL248C, strain rpa49, stronger effect = lower value 0.989 | locus YNL322C, strain KRE1 (second series), stronger effect = lower value 0.99 | locus YNR049C, strain mso1, stronger effect = lower value 0.982 | locus YOR001W, strain rrp6, stronger effect = lower value 0.996 | locus YOR070C, strain gyp1, stronger effect = lower value 0.989 | locus YOR080W, strain dia2, stronger effect = lower value 0.968 | locus YOR083W, strain WHI5, stronger effect = lower value 1 | locus YOR106W, strain vam3, stronger effect = lower value 0.951 | locus YOR231W, strain MKK1, stronger effect = lower value 0.958 | locus YOR265W, strain rbl2, stronger effect = lower value 0.989 | locus YOR270C, strain vph1, stronger effect = lower value 0.977 | locus YOR290C, strain snf2, stronger effect = lower value 0.915 | locus YPL051W, strain arl3, stronger effect = lower value 1.01 | locus YPL078C, strain atp4, stronger effect = lower value 0.995 | locus YPL106C, strain sse1, stronger effect = lower value 0.974 | locus YPL240C, strain hsp82, stronger effect = lower value 0.958 | locus YPL256C, strain CLN2, stronger effect = lower value 0.94
